Compound activity deposited in PubChem BioAssay by National Center for Advancing Translational Sciences (NCATS).
Rows were chosen to be rich in hits. Some 6.5% of all compounds tested hit in one or more screens of this group.
HCMV antiviral: inhibitors of human cytomegalovirus | HFF cells, HCMV-luciferase reporter, 72 h; hits give low values | activity change, negative = inhibition, % at 57.5 µM | hit rate 4.5% among 410,000; in the data active = activity change below about -60%; inconclusive = no clear call, values can overlap the other calls; inactive = above about -39%
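Two compound doses tested in HFFs infected with HCMV-luciferase, MOI 1 PFU/cell, 72 h at 37C. Lysate luminescence read with OneGlo; data normalized against buffer-only and 10uM Salinomycin inhibitor controls.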
Vaccinia mCherry: vaccinia inhibition (mCherry reporter); hit rate 0.63% among 310,000; AID 720579; Potency, µM (titrated, usually from 36.5 µM), inactives show at the top dose activity change, negative = inhibition, usual class: inhibitors; Vaccinia virus mCherry reporter infection, fluorescence; calls by dose curve; tested in A549 cells; also: potency is read from the fitted curve at half-maximal effect; nearly all actives have a fitted effect of over 35% in size
VACV Venus inh: vaccinia inhibition (Venus reporter). Vaccinia virus Venus reporter expression, fluorescence. Potency, µM (highest dose often 36.5 µM), without a hit: at the top dose activity change, negative = inhibition, hits mostly inhibitors. hit rate 0.46% among 330,000; calls by dose curve; tested in A549 cells; also: potency is read from the fitted curve at half-maximal effect; nearly all actives have a fitted effect of over 30% in size
Lassa entry inh: blocks Lassa virus binding to or entry into cells; Lassa virus pseudotype entry inhibition, cell reporter; hit rate 1.2% among 300,000; AID 540256; Potency, µM (highest dose often 37.9 µM), without a hit: at the top dose activity change, negative = inhibition, usual class: inhibitors; calls by dose curve; tested in HEK293 cells; also: potency is read from the fitted curve at half-maximal effect; nearly all actives have a fitted effect of over 50% in size
FMDV antiviral: blocks foot and mouth disease virus; Potency, µM (series often up to 57.9 µM), for inactives: top-dose activity change, negative = inhibition, usual class: inhibitors; FMDV antiviral cell-based qHTS; hit rate 1.2% among 410,000; calls by dose curve; tested in HEK293T cells; also: read-out not given here; potency is read from the fitted curve at half-maximal effect; nearly all actives have a fitted effect of over 45% in size
Marburg entry inh: Marburg virus entry inhibition. Potency, µM (series often up to 37.8 µM), for the others: at the top dose activity change, negative = inhibition, actives largely listed as inhibitors. hit rate 1.8% among 300,000. Marburg virus pseudotyped entry inhibition, cell reporter; calls by dose curve; tested in HEK293 cells; also: potency is read from the fitted curve at half-maximal effect
The depositor's hits bear a star; i = inactive; ? = inconclusive; / = not tested or not shown; [ ] = dose if it differs, or a comment. % is scaled to controls: 0 for no effect and ±100 for the full control effect.

SMILES | HCMV antiviral | Vaccinia mCherry | VACV Venus inh | Lassa entry inh | FMDV antiviral | Marburg entry inh
CCn1nc(C)c(CNC(=O)c2cc(COc3ccccc3SC)on2)c1C | -64* | -13% | -10% | -20%[46.1 µM] | ? | 27%[46.1 µM]
Nc1c(C(=O)Nc2ccc(Cl)c(C(F)(F)F)c2)sc2nc(-c3ccncc3)ccc12 | -20 | -20% | -15% | ? | ? | 0%[46.1 µM]
COc1ccc(-c2cc(C(F)(F)F)n3nc(C(=O)NCC45CC6CC(CC(C6)C4)C5)cc3n2)cc1 | -4 | 9% | 5% | -16%[46.1 µM] | -16% | 1%[46.1 µM]
Cc1cc(/C=N/Nc2ncnc(N)c2[N+](=O)[O-])c(C)n1-c1ccccc1 | -83* | ? | -7% | 1.1µM* | 3.5µM* | ?
CC(C)(C)OC(=O)N1CCC(c2c(C(=O)N3CCCCC3)cnn2-c2ccc(Cl)cc2)CC1 | 3 | -12% | -17% | ? | -4% | /
COc1ccc(C(=O)c2ccc(N(C)C)cc2)c2ccccc12 | -77* | ? | ? | ? | / | ?
COC(=O)/C=C/c1cccc(N(Cc2ccc(-c3ccc(N(C)C)cc3)cc2)C(=O)C2CCCCC2)c1 | / | / | / | / | -5% | /
O=C(Nc1ccc2nc(C3CC3)n(Cc3ccc(F)cc3)c(=O)c2c1)c1ccco1 | -69* | ? | ? | ? | -20% | -29%
Cc1ccc2oc(C(=O)Nc3nnc(CC(C)C)s3)cc(=O)c2c1 | 4 | -14% | -1% | 28%[46.1 µM] | -15% | -20%[46.1 µM]
CCOc1cccc(CNCCO)c1OCc1ccc(Cl)cc1 | ? | -6% | -14% | -26% | ? | ?
CCc1ccc(-c2nc(CSCC(=O)NC3CC3)c(C)o2)cc1 | -74* | i | -19% | ? | -16% | 5µM*
N#C/C(=N\Nc1ccc(Cl)c(Cl)c1)C(=O)C1CC1 | -100* | -29% | ? | ? | -9% | ?
CSC1=C(C#N)C(c2ccc(Cl)cc2)C2=C(CC(C)(C)CC2=O)N1 (configuration not stated) | -68* | -3% | 9% | ? | -8% | ?
O=C(COC(=O)c1ccccc1OCCOc1ccccc1)Nc1ccc(Br)cc1 | / | -5% | -15% | / | / | /
Cc1cc(=O)[nH]c2nnc(SCc3cccc(C(F)(F)F)c3)n12 | ? | -12% | -18% | -6%[46.1 µM] | -12% | /
O=c1[nH]c(=O)n(C2CC(O)C(CO)O2)cc1F (configuration not stated) | / | ? | ? | / | 8% | /
CC(=O)N(Cc1ccc(F)cc1)C1=C(NCCc2ccccc2)C(=O)c2ccccc2C1=O | -100* | 2.8µM* | 3.2µM* | 7.1µM* | 25µM* | ?
CCn1cc([N+](=O)[O-])c(C(=O)Nc2nc3ccc(OC)cc3s2)n1 | -89* | / | / | / | 32% | /
COc1ccc(NC(=O)CN(C)C(=O)/C=C/c2ccc(S(=O)(=O)N3CCCCCC3)cc2)cc1 | -77* | -13% | -27% | -3% | -25% | ?
CCOc1c(C(N)=O)c(-c2ccccc2)c2c(=O)[nH]c3ccccc3n12 | -60* | / | -11% | -1% | 0% | -11%
C[C@H]1[C@H](C)CC[C@]2(C(=O)O)CC[C@]3(C)C(=CC[C@@H]4[C@@]5(C)C[C@@H](O)[C@H](O)C(C)(C)[C@@H]5CC[C@]43C)[C@H]12 | / | ? | 13µM* | 1% | 0% | 7%
O=[N+]([O-])c1ccc(NNC(=S)Nc2ccc(F)cc2)cc1 | -99* | ? | ? | ? | 0% | ?
Clc1ccccc1/C=N/NC1=Nc2cccc3cccc1c23 | 29 | -29% | 58% | ? | 36% | ?
C/C(=C\c1ccco1)CN1CCOc2ccc(CN3CCC(Oc4cccnc4)CC3)cc2C1 | / | -1% | 5% | / | -17% | /
O=C(Nc1cccc(C(F)(F)F)c1)c1ccc(-c2ccc(F)c(F)c2)c2ccoc12 | -76* | ? | ? | / | -19% | /
SMILES | HCMV antiviral | Vaccinia mCherry | VACV Venus inh | Lassa entry inh | FMDV antiviral | Marburg entry inh
O=C1CN(C(=O)COC(=O)c2ccc(Br)o2)c2ccccc2N1 | -102* | / | / | / | -3% | /
COc1ccc(C2c3c(-c4ccccc4O)n[nH]c3C(=O)N2CCc2ccc(OC)c(OC)c2)cc1 (configuration not stated) | -32 | ? | -30% | 5µM* | ? | ?
Cc1ccccc1Cn1cnc2nc3c(cc2c1=O)CC(C)CC3 (configuration not stated) | 24 | -8% | -13% | 20%[46.1 µM] | 26% | /
N#Cc1ccc(NS(=O)(=O)c2ccc(-c3cnc(C4CC4)o3)cc2)cc1 | -7 | -10% | -9% | ? | 39% | /
N#CC1=C(N)NC(SCc2ccc(Br)cc2)=C(C#N)C12CCCCC2 | 24 | / | / | / | -15% | /
COc1ccc(/C=C2\SC(=S)N(CCC(=O)Nc3ccc(O)cc3)C2=O)cc1 | -5 | -15% | 16% | ? | 61% | 12%
Cc1ccn2c(-c3csc(NCc4ccccc4)n3)c(C)nc2c1 | -81* | / | ? | ? | 16µM* | ?
CCOC(=O)c1sc(NC(=O)c2cccc(S(=O)(=O)N3CCc4ccccc43)c2)c(C#N)c1C | -99* | / | / | / | ? | /
COc1cc(OC)cc(C(=O)Nc2nnc(SCC(=O)NCc3ccco3)s2)c1 | 42 | -14% | -10% | ? | 100µM* | 4%[46.1 µM]
Cc1cc2nc(CSc3ccccc3)cc(=O)n2[nH]1 | -96* | -4% | 3% | -2% | 5% | 11%[46.1 µM]
COc1cccc(C(=O)NCC(c2ccc(N(C)C)cc2)N2CCc3ccccc32)c1 (configuration not stated) | -68* | -5% | 0% | -9%[46.1 µM] | -16% | /
CC(C)c1ccc(NC(=O)C2CCCN(S(=O)(=O)c3ccc(Br)s3)C2)cc1 (configuration not stated) | 15 | ? | -16% | -22%[46.1 µM] | -11% | ?
COc1cc(C2C(=O)N(C3CCCCCC3)CC(=O)N2CCC2=CCCCC2)ccc1OC(C)C (configuration not stated) | 25 | -12% | -11% | ? | -11% | /
COc1ccc(CNC(=O)c2cc3c(-c4ccccc4F)nn(C)c3s2)cc1 | -16 | ? | -26% | ? | ? | -1%[46.1 µM]
COc1ccc(-c2noc(CSc3nnc(Cc4ccccc4)n3-c3cccc(C)c3)n2)cc1 | -23 | -18% | -5% | ? | ? | -4%[46.1 µM]
COc1cccc(S(=O)(=O)N2CCN(c3nc(-c4cccs4)nc4ccccc34)CC2)c1 | / | -5% | -11% | / | / | /
CCN(CC)CCNC(=O)c1ccc2c(=O)n(C3CCCC3)c(=S)[nH]c2c1 | 11 | / | / | ? | -10% | 8.2µM*
O=C(c1cccc2ccccc12)N1CCN(S(=O)(=O)c2ccccc2)CC1 | / | -3% | -7% | / | / | /
Cc1nc2ccccc2n1CCc1nc2c3ccccc3nc(SCc3ccc(C#N)cc3)n2n1 | 9 | -5% | 0% | 19%[46.1 µM] | -20% | /
c1cn(CCCNc2ncnc3sc4c(c23)CCC4)cn1 | ? | / | -16% | -1% | 0% | -17%
CCOC(=O)c1nnc2c(-c3ccc(Cl)cc3)c(C)nn2c1C | -3 | -11% | -11% | 5%[46.1 µM] | -5% | -16%[46.1 µM]
CCOC(=O)c1cccc(NC(=O)CCSCCc2ccccn2)c1 | 6 | -7% | -7% | 17%[46.1 µM] | -3% | /
Cc1ccc(NC(=O)N2CCN(c3cc(-c4noc(C)n4)ccc3C)CC2)c(C)c1 | 8 | 1% | -5% | ? | -2% | /
CCOc1ccc(NC(=O)CC2C(=O)N(c3ccccc3)C(=O)N2C2CCCCC2)cc1 (configuration not stated) | 3 | -7% | -4% | ? | -15% | -6%[46.1 µM]
